GBA mod = human lysosomal glucosylceramidase modulation. AID 360. Potency, µM. P04062. purified enzyme, resorufin glucoside fluorescence (screen aimed at inhibitors), 20 min. 48,000 compounds, 1.1% hits; in the data active means potency below about 15 µM; inconclusive means mostly about 16 µM to 33 µM;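 further: the screen sought inhibitors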
Target sequence (P04062 whole entry, looked up): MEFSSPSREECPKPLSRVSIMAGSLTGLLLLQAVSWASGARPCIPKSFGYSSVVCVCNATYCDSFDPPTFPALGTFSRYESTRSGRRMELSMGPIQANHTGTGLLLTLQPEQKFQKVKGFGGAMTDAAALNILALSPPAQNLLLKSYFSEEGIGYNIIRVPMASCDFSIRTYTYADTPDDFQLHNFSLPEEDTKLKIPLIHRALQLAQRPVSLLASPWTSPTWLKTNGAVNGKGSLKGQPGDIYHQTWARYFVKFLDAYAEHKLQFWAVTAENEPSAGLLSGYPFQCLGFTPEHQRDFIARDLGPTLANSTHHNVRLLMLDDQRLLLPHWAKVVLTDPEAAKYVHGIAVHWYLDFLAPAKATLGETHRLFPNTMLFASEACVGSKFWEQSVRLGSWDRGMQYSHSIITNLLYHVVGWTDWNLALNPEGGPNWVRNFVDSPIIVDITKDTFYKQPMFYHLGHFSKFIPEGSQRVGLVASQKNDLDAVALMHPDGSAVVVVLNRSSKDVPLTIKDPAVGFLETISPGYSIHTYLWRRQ
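Compounds titrated against 0.2 nM normal enzyme, 30 uM resorufin beta-D-glucopyranoside substrate, citrate/phosphate buffer with taurocholate and tween-20, pH 5.9. Reaction ran 20 min at room temperature; fluorescence (Ex 548/Em 600) gave AC50.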
Luciferase inh = firefly luciferase inhibition; purified firefly luciferase, luminescence, 8 min; Potency, µM (highest dose often 57.1 µM), usual class: inhibitors; P08659; 72,000 compounds, 2.2% hits; AID 411; active means well fitted inhibition curve with a large enough effect; inconclusive means small, poorly fitted or top-dose-only effect; further: nearly all actives have a fitted effect of over 40% in size
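Substrate buffer containing 10 uM ATP (pH 7.2 imidazole, Mg2+, KCl, detergent, BSA) is dispensed, compound pinned in, then luciferase/luciferin detector mix added. After 8 min at ambient temperature, light output is measured.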
PK Bst = modulators of Bacillus stearothermophilus pyruvate kinase; purified pyruvate kinase, luminescence ATP production; ribose 5-phosphate activator present at AC10; Potency, µM; 51,000 compounds, 1.2% hits; in the data active means potency below about 11 µM; inconclusive means mostly about 12 µM to 25 µM;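 the screen sought inhibitors and activators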
Each line names hits and unclear results; the compound was inactive in the other large screens. Sampled rows, rich in hits. Any-hit rate of the full collection: about 3.4%.

O=c1c(-c2cccc(F)c2)nc2cncnc2n1C1CC1	none (no result: GBA mod, PK Bst)
Cc1ccc(Cl)cc1N1CCN(C(=O)CCC(=O)O)CC1	none
CC(=O)N1CCN(C)CC1	none (no result: GBA mod, PK Bst)
O=C(COc1ccc2ccc(=O)oc2c1)Nc1ccc2c(c1)OCCO2	Luciferase inh 13µM (no result: PK Bst)
Nc1ncn([C@@H]2O[C@@H](CO)[C@@H](O)[C@H]2O)c(=O)n1	none (no result: GBA mod, PK Bst)
CN(C)C(=O)COc1ccc2ccc(=O)oc2c1	none (no result: GBA mod, PK Bst)
O=C(COC(=O)c1ccccc1NC(=O)c1ccco1)Nc1ccc2c(c1)OCO2	none
COc1ccc(C(=O)N2CCC3(CCCN(Cc4cc(C(F)(F)F)cc(C(F)(F)F)c4)C3)CC2)cc1	none (no result: GBA mod, PK Bst)
CN(C)C(=O)CSc1nnc2sc3ccccc3n12	none
CN1CCc2c(cc(O)c(O)c2Cl)[C@H](c2cccc(Cl)c2)C1	none (no result: GBA mod, PK Bst)
COc1cc2c(cc1NC(=O)COC(=O)Cn1cnc3ccccc31)oc1ccccc12	Luciferase inh 16µM (no result: PK Bst)
O=C1c2ccccc2C(=O)C1c1ccncc1	Luciferase inh 7.9µM (no result: GBA mod, PK Bst)
COc1ccc(C2CC(C(F)(F)F)n3nc(C(=O)O)c(Cl)c3N2)cc1OC (configuration not stated)	none (no result: GBA mod, PK Bst)
COc1cc2c(cc1NC(=O)CSCC(=O)O)oc1ccccc12	none
Cc1ccc(-n2nc(-c3ccc(N)cc3)cc2N)cc1	none (no result: GBA mod, PK Bst)
CC1CCCN(Cc2nc3c(c(=O)n(C)c(=O)n3C)n2Cc2c(F)cccc2Cl)C1 (configuration not stated)	Luciferase inh 6.3µM (no result: GBA mod, PK Bst)
COc1cccc(C(=O)Nc2c(C(N)=O)oc3ccccc23)c1	none (no result: GBA mod, PK Bst)
CSc1ccc2c(c1)N(CCCN(C)C)c1ccccc1S2	none (no result: GBA mod, PK Bst)
Cc1ccc2nc(-c3ccc(NC(=O)c4ccco4)cc3)[nH]c2c1	GBA mod inconclusive, Luciferase inh 5µM, PK Bst 7.2
COc1ccc(-n2c(=O)c(-c3ccc(Cl)cc3)nc3cnc(N(C)C)nc32)cc1	none (no result: GBA mod, PK Bst)
CCOC(=O)c1cnc(-n2cc(C)cn2)nc1Nc1ccccc1OC	GBA mod 12
COC(=O)[C@H](CCSC)NC(=O)C/C=C\[C@@H](C)CO	none (no result: GBA mod, PK Bst)
COC(=O)[C@H](C)NC(=O)C/C=C\[C@@H](C)CO	none (no result: GBA mod, PK Bst)
Cc1nc2cnc(Oc3ccccc3)nc2n(CCc2ccccc2)c1=O	none (no result: GBA mod, PK Bst)
N#Cc1cccc(-c2cc(NCc3cccs3)ncn2)c1	none (no result: GBA mod, PK Bst)
O=C(c1cnccn1)N1CCC2(CCCN(c3ccc(-c4ccccc4)cc3)C2)CC1	none (no result: GBA mod, PK Bst)
N[C@H](C(=O)O)[C@@H](O)c1cnc[nH]1	none (no result: GBA mod, PK Bst)
Cc1ccccc1-c1nc(NC2CCNCC2)c2ccccc2n1	none (no result: GBA mod, PK Bst)
Cc1ccccc1-c1cncnc1N(C)Cc1ccco1	none (no result: GBA mod, PK Bst)
COc1ccc2oc(=O)c(-c3nnc(NCc4ccco4)s3)cc2c1	GBA mod 9.9
N#Cc1cccc(-c2ccc3ncnc(NCc4ccccc4)c3c2)c1	none (no result: GBA mod, PK Bst)
O=S(=O)(NCCNC/C=C\c1ccc(Br)cc1)c1cccc2cnccc12	none (no result: GBA mod, PK Bst)
Cc1ccc(NC(=O)c2ccco2)cc1C	Luciferase inh 16µM (no result: GBA mod, PK Bst)
O=C(Nc1ccc(Br)c(Cl)c1)c1ccco1	none (no result: PK Bst)
CCCc1nc2ccccc2c(=O)n1/N=C/c1ccc(O)cc1	none
COc1cc2nc(NCCN3CCOCC3)n3nc(-c4ccccc4)nc3c2cc1OC	none
Cc1cccc(-c2noc(-c3ccccc3C(=O)NCC3CCCO3)n2)c1 (configuration not stated)	Luciferase inh 16µM (no result: PK Bst)
O=C1NC(=S)S/C1=C1\Sc2ccccc2N1CCCS(=O)(=O)O	PK Bst 7.7
CN=c1scc(C)n1/N=C/c1ccc(O)cc1O	Luciferase inh 4µM, PK Bst 1.1
COc1ccc(Cc2ccccc2C(=O)O)c2ccccc12	none (no result: GBA mod, PK Bst)
O=C(Oc1ccccc1)N1CCC[C@@]2(CCN(c3ncccn3)C2)C1	none (no result: GBA mod, PK Bst)
Cc1ccc2c(CC(=O)Nc3sccc3C(N)=O)coc2c1	none (no result: PK Bst)
Cc1ccc(NC(=O)c2ccc(NS(=O)(=O)c3c(C)noc3C)cc2)cc1C	GBA mod 11
O=c1ccn(Cc2ccccc2)c(=O)n1Cc1ccccc1	none
CN1CCN(CCCNc2nc3ccccc3c3nc(-c4ccccc4)nn23)CC1	PK Bst 10
O=c1ccsn1Cc1ccccc1	Luciferase inh 20µM
Cc1cc(=O)[nH]c(S/C=C/c2ccccc2)n1	Luciferase inh 16µM
CCCCCN=Cc1c(C)[nH]n(-c2nc3ccccc3s2)c1=O	Luciferase inh 7.9µM (no result: GBA mod, PK Bst)
O=C(CSc1nnc2sc3ccccc3n12)c1ccco1	Luciferase inh 16µM
Nc1ccn([C@H]2CC[C@H](CO)O2)c(=O)n1	none (no result: GBA mod, PK Bst)
Cc1cccc(CNc2ccnc(-c3ccccc3Cl)n2)c1	none (no result: GBA mod, PK Bst)
COc1ccc(C(=O)N2CCC3(CCN(C(=O)Nc4ccccc4)CC3)CC2)cc1	none (no result: GBA mod, PK Bst)
CCCc1[nH]n(-c2nc3ccccc3s2)c(=O)c1C=NCCN1CCOCC1	none (no result: GBA mod)
CC(=O)c1cccc(NC(=O)c2ccco2)c1	none
c1ccc([C@H]2NCCc3c2[nH]c2ccccc32)cc1	none (no result: GBA mod, PK Bst)
N[C@H](C(=O)O)[C@@H]1[C@@H](C(=O)O)C1(F)F	none (no result: GBA mod, PK Bst)
Cc1ccc(C(=O)CSc2nnc(COc3cccc4cccnc34)o2)cc1	none
CSc1ccc(NC(=O)Nc2cc(C)ccn2)cc1	Luciferase inh 2.5µM (no result: GBA mod, PK Bst)
O=C(Nc1nn[nH]n1)c1nc(-c2ccccc2)cc(=O)[nH]1	none (no result: GBA mod, PK Bst)
CN1CCN(c2ncc3nc(-c4cc(F)cc(F)c4)c(=O)n(Cc4cccs4)c3n2)CC1	none (no result: GBA mod, PK Bst)
COC(=O)c1sccc1NC(=O)Cn1nnc(-c2ccc(C)cc2)n1	GBA mod 15
CC(C)(C)N1C(=O)[C@H]2[C@@H]3[C@H](O)C=CC(=O)[C@H]3CC[C@H]2C1=O	none (no result: GBA mod, PK Bst)
Cc1cccc(-n2c(O)c(C=Nc3ccc4c(c3)OCO4)c3ccccc3c2=O)n1	none
COc1ccc(NC(=O)Nc2cc(C)ccn2)cc1	Luciferase inh 1.6µM (no result: GBA mod, PK Bst)
CN1CCN(C(=O)c2cccc(COc3cc(Cl)ccc3Cl)c2)CC1	none (no result: GBA mod)
COc1cc(C2c3c(oc4ccc(Cl)cc4c3=O)C(=O)N2Cc2ccco2)cc(OC)c1OC (configuration not stated)	none
O=C(Nc1ccc2c(c1)Cc1ccccc1-2)c1ccco1	Luciferase inh 10µM, PK Bst 8.8
N[C@@H](Cc1cccnn1)C(=O)O	none (no result: GBA mod, PK Bst)
Cn1cnc2cc(NC(=O)c3ccco3)ccc21	none (no result: PK Bst)
CC1(C)OC[C@@H]2O[C@H](n3cnc4c(N)nc(Cl)nc43)[C@@H](OS(C)(=O)=O)[C@@H]2O1	none (no result: GBA mod, PK Bst)
Fc1ccc(-c2cc3nc(-c4ccccc4)cc(N4CCN(CCN5CCOCC5)CC4)n3n2)cc1	GBA mod inconclusive, PK Bst 2.4
Cc1c(C(=O)OCC(C)(C)CN(C)C)oc2ccccc12	Luciferase inh 13µM (no result: PK Bst)
Cc1nnc(SCC(=O)Nc2nsc(-c3ccccc3)n2)s1	none (no result: PK Bst)
Cc1ccc(NC(=O)Nc2ccc(F)cc2)nc1	PK Bst 4.7
Cc1ccc(C(C(=O)NC2CCCC2)N(C(=O)c2csnn2)C2CCCC2)o1 (configuration not stated)	none
O=C(Nc1ccc2c(c1)OCCO2)c1ccco1	Luciferase inh 10µM (no result: GBA mod, PK Bst)
Cc1noc(C)c1S(=O)(=O)Nc1ccc(C(=O)NCCc2ccccc2)cc1	GBA mod 1.6

Compound activity as filed in PubChem.
